Data on nine molecules can be found in PubChem BioAssay (EPA / NIEHS).

Test [1] in a line: Tanguay_ZF_120hpf_YSE_legacy: (Legacy) Oregon State University Tanguay Lab 120 Hour Post-fertilization zebrafish Assay for Yolk Sac Edema (AID 2283634).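 On AC50: actives raise the incidence of yolk sac edema above the DMSO baseline.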 The method, boiled down: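 Dechorionate (pronase, 4 hpf) → place one 6 hpf embryo per well → static compound exposure, sealed and foil-covered, 28C, to 120 hpf → record yolk sac edema as present or absent. Final DMSO 0.64%.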

Test [2] in a line: Tanguay_ZF_120hpf_AXIS_legacy: (Legacy) Oregon State University Tanguay Lab 120 Hour Post-fertilization zebrafish Assay for Body Axis Malformation (AID 2283635). Summed up: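 Chorion is removed with pronase at 4 hpf, then single 6 hpf embryos are dosed (final DMSO 0.64%) and held statically at 28C in sealed, foil-covered plates. At 120 hpf body axis malformation is recorded as present or absent.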

Test [3] in a line: Tanguay_ZF_120hpf_SNOU_legacy: (Legacy) Oregon State University Tanguay Lab 120 Hour Post-fertilization zebrafish Assay for Snout Malformation (AID 2283637). Summed up: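 Binary brightfield scoring of snout malformation at 120 hpf. Dechorionated 5D wild-type embryos, one per well, static exposure from 6 hpf at 28C, sealed and dark; final DMSO 0.64% (vol/vol), DMSO as baseline; 5uM trimethyltin chloride positive control.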

The nature of test [4]: Tanguay_ZF_120hpf_JAW_legacy: (Legacy) Oregon State University Tanguay Lab 120 Hour Post-fertilization zebrafish Assay for Jaw Malformation (AID 2283638). The method, boiled down:
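Steps: dechorionate 4 hpf embryos (pronase); plate 1/well at 6 hpf; add test chemical, 0.64% DMSO final; seal, cover, hold at 28C statically to 120 hpf; score jaw defect presence/absence microscopically. Dead embryos not scored.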

Test [5] is described as follows: Tanguay_ZF_120hpf_OTIC_legacy: (Legacy) Oregon State University Tanguay Lab 120 Hour Post-fertilization zebrafish Assay for Otic Vesicle Malformation (AID 2283639). The method, boiled down:
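Wild-type zebrafish larvae, whole-embryo exposure from early stage to 120 hpf at 28C. Binary brightfield scoring of otic vesicle morphology, fitted in the positive direction against the DMSO baseline.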

Test [6] is described as follows: Tanguay_ZF_120hpf_PE_legacy: (Legacy) Oregon State University Tanguay Lab 120 Hour Post-fertilization zebrafish Assay for Pericardial Edema (AID 2283640). The method, boiled down: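 Embryos from wild-type 5D adults were staged, then dosed in 0.64% DMSO. They were kept sealed in the dark at 28C until 120 hpf. Pericardial edema was then recorded as present or absent.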

A short description of test [7]: Tanguay_ZF_120hpf_BRAI_legacy: (Legacy) Oregon State University Tanguay Lab 120 Hour Post-fertilization zebrafish Assay for Brain Malformation (AID 2283641). Summed up:
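Wild-type 5D larvae, static waterborne exposure to 120 hpf, 28C, 0.64% v/v DMSO. Brightfield scoring of brain defects, binary; dead embryos excluded. Positive ctrl 5uM trimethyltin chloride.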

A short description of test [8]: Tanguay_ZF_120hpf_SOMI_legacy: (Legacy) Oregon State University Tanguay Lab 120 Hour Post-fertilization zebrafish Assay for Somite Malformation (AID 2283647). Summed up: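 Read-out: presence or absence of somite malformation in 120 hpf larvae, gain-of-signal relative to DMSO baseline. Embryos lacked chorion (pronase, 4 hpf) and were exposed statically from 6 hpf at 28C; dead larvae not scored.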

The nature of test [9]: Tanguay_ZF_120hpf_PFIN_legacy: (Legacy) Oregon State University Tanguay Lab 120 Hour Post-fertilization zebrafish Assay for Pectoral Fin Malformation (AID 2283648).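 Further: each larva judged yes or no for fin defect by brightfield with dead larvae skipped.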 Summed up: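 Binary pectoral fin malformation call at 120 hpf by brightfield microscopy; 5D wild-type zebrafish, chorion removed at 4 hpf, one embryo per well from 6 hpf, static exposure at 28C; DMSO (0.64% final) as baseline.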

A short description of test [10]: Tanguay_ZF_120hpf_PIG_legacy: (Legacy) Oregon State University Tanguay Lab 120 Hour Post-fertilization zebrafish Assay for Pigmentation Malformation (AID 2283650).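 Further: dechorionated Tropical 5D zebrafish embryos exposed singly from 6 to 120 hpf.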 Summed up:
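Brightfield scoring of pigmentation malformation at 120 hpf, recorded as binary present/absent per larva. Exposure: dechorionated 5D wild-type embryos, one per well, static from 6 hpf at 28C, final DMSO 0.64% (vol/vol). Dead embryos not scored.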

Test [11] can be described thus: Tanguay_ZF_120hpf_CIRC_legacy: (Legacy) Oregon State University Tanguay Lab 120 Hour Post-fertilization zebrafish Assay for Circulatory Malformation (AID 2283651). The method, boiled down: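 Binary circulatory-malformation call at 120 hpf via brightfield imaging, relative to DMSO controls. Embryos (5D strain, chorion removed) received static, light-shielded exposure at 28C.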

Test [12] is described as follows: Tanguay_ZF_120hpf_TRUN_legacy: (Legacy) Oregon State University Tanguay Lab 120 Hour Post-fertilization zebrafish Assay for Truncated Body (AID 2283655). Summed up: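 Truncated body is recorded as a binary endpoint at 120 hpf by brightfield imaging of wild-type 5D larvae. Exposure runs statically from 6 hpf at 28C with 0.64% DMSO; embryos dying earlier are not scored.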

Test [13] is described as follows: Tanguay_ZF_120hpf_EYE_legacy: (Legacy) Oregon State University Tanguay Lab 120 Hour Post-fertilization zebrafish Assay for Eye Malformation (AID 2283636). Summed up: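 5D wild-type embryos, pronase-dechorionated at 4 hpf; static exposure 6–120 hpf, 28C, dark; DMSO 0.64% final; 5uM trimethyltin chloride positive control. Binary eye-defect scoring at 120 hpf; dead embryos not scored.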

Test [14] is described as follows: Tanguay_ZF_120hpf_CFIN_legacy: (Legacy) Oregon State University Tanguay Lab 120 Hour Post-fertilization zebrafish Assay for Caudal Fin Malformation (AID 2283649). Summed up:
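Binary presence or absence of caudal fin malformation at 120 hpf, read by brightfield microscopy, with DMSO as baseline. Larvae came from 5D wild-type embryos exposed statically from 6 hpf at 28C after pronase dechorionation.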

Read-out in test [15]: solute carrier (SLC22A6), SLC22A6 (gene 9356)
Description: LTEA_HepaRG_SLC22A6: Life Technologies and Expression Analysis (LTEA) Assay for solute carrier (SLC22A6) using HepaRG (AID 2283653; active means hit-call score of the fitted dose curve at least 0.9, where 1 is the maximum; inactive means score below 0.9). The note with it: mRNA level, 48 h; actives raise or lower the signal. Summed up:
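Read-out is SLC22A6 transcript level by qRT-PCR, normalised to three housekeeping genes and fitted for gain or loss relative to 0.5% DMSO vehicle. Human HepaRG cells received chemicals at up to 100 uM for 48 h.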

Test [16] can be described thus: Tanguay_ZF_120hpf_SWIM_legacy: (Legacy) Oregon State University Tanguay Lab 120 Hour Post-fertilization zebrafish Assay for Swim Bladder Malformation (AID 2283654).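 Further: swim bladder malformation in each larva scored yes or no under brightfield.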 Summed up:
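Tropical 5D embryos dechorionated at 4 hpf; 1 embryo/well from 6 hpf; static, sealed, dark exposure at 28C until 120 hpf; final DMSO 0.64%; 5uM trimethyltin chloride positive control; swim bladder defect recorded yes/no; dead embryos not scored.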

Read-out in test [17]: solute carrier (SLC10A1), SLC10A1 (gene 6554)
As to the kind of experiment: LTEA_HepaRG_SLC10A1: Life Technologies and Expression Analysis (LTEA) Assay for solute carrier (SLC10A1) using HepaRG (AID 2283657; active means hit-call score of the fitted dose curve at least 0.9, where 1 is the maximum; inactive means score below 0.9). The note with it: mRNA level, 48 h; actives raise or lower the signal. The method, boiled down:
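HepaRG, 48 h exposure, 8-pt half-log curve from 100 uM in 0.5% DMSO, duplicates. Read-out: TaqMan qRT-PCR of SLC10A1 mRNA, normalized to three housekeeping genes. Gain/loss fit vs DMSO baseline.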

Read-out in test [18]: matrix metalloproteinase-1 (MMP1), MMP1 (gene 4312)
As to the kind of experiment: LTEA_HepaRG_MMP1: Life Technologies and Expression Analysis (LTEA) Assay for matrix metalloproteinase-1 (MMP1) using HepaRG (AID 2283658; active means hit-call score of the fitted dose curve at least 0.9, where 1 is the maximum; inactive means score below 0.9). The note with it: mRNA level, 48 h; actives raise or lower the signal. Summed up:
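HepaRG, ~100,000 cells/well, 48 h pre-culture; serum-free induction medium; test chemical 8 conc (max 100 uM, half-log), duplicate, 48 h; 0.5% DMSO; qRT-PCR MMP1, housekeeping-normalized; gain/loss fit vs DMSO.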

Read-out in test [19]: kallikrein-3 (KLK3), KLK3 (gene 354)
As to the kind of experiment: LTEA_HepaRG_KLK3: Life Technologies and Expression Analysis (LTEA) Assay for kallikrein-3 (KLK3) using HepaRG (AID 2283652; active means hit-call score of the fitted dose curve at least 0.9, where 1 is the maximum; inactive means score below 0.9). The note with it: mRNA level, 48 h; actives raise or lower the signal. The method, boiled down: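 KLK3 transcript levels were measured by TaqMan qRT-PCR with normalisation to three housekeeping genes. HepaRG cultures received chemicals for 48 h at up to 100 uM (half-log, 8 points, 0.5% DMSO vehicle), fitted in both directions against DMSO.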

Test [20] can be described thus: Tanguay_ZF_120hpf_NC_legacy: (Legacy) Oregon State University Tanguay Lab 120 Hour Post-fertilization zebrafish Assay for Notochord and Tail Malformation (AID 2283656). The method, boiled down:
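Binary notochord-distortion calls, made by brightfield inspection, form the read-out; activity is fitted in the positive direction against DMSO. Exposure ran statically from 6 to 120 hpf at 28C with 0.64% DMSO.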

Records with an inconclusive call do not appear. Calls of active or inactive are those of the source. How the source made its calls, unless noted: active means hit-call score of the fitted dose curve at least 0.9, where 1 is the maximum; inconclusive means response in the unintended direction; inactive means score below 0.9.

For the molecule `COc1cccc(C(=O)NN(C(=O)c2cc(C)cc(C)c2)C(C)(C)C)c1C`, the outcome in test [1], in test [2], in test [3], in [4], in [5] and in test [6] was inactive. Also, the result in test [7], in test [8], in test [9], in test [10], in [11] and in [12] was inactive.

As for `CCc1cccc(C)c1N(C(=O)CCl)C(C)COC` (centres undefined), the call in test [1], in test [2], in [13], in [3], in test [5] and in test [6] was inactive. Moreover, the molecule was classed as inactive in test [7], in test [9], in [14], in test [10], in [11] and in test [12].

For `CN(C)C(=O)Nc1cccc(C(F)(F)F)c1`, the molecule was classed as inactive in test [1], in test [2], in test [3], in test [4], in test [5] and in test [6]. Further, the call in test [7], in [9], in test [14], in [10], in test [11] and in [12] was inactive.

For the molecule `CCCCN(CC)c1c([N+](=O)[O-])cc(C(F)(F)F)cc1[N+](=O)[O-]`, the outcome in test [1], in test [2], in test [3], in test [4], in [5] and in test [6] was inactive. For the same molecule, the outcome in test [7], in [9], in test [14], in test [11], in [15] and in [16] was inactive. Besides, the molecule was called inactive in [17] and in test [18].

The AC50 is the midpoint of the concentration-response curve, whichever way the signal moves. With `CCOP(=S)(OCC)Oc1ccc2c(C)c(Cl)c(=O)oc2c1`, the call in [1], in test [2], in test [3], in test [4], in test [6] and in test [7] was inactive. For the same molecule, the result in test [9], in test [14], in [10], in [11], in [19] and in test [15] was inactive. Also, the result in test [12] and in test [18] was inactive. In addition, in test [17], the AC50 is 70.7 µM (active).

For `CCCCOC(=O)[C@@H](C)Oc1ccc(Oc2ccc(C#N)cc2F)cc1`, the molecule was classed as inactive in test [1], in test [2], in test [3], in test [4], in [6] and in [14]. For the same molecule, the call in test [10] and in test [12] was inactive.

Take `CCCOc1nn(C(=O)NS(=O)(=O)c2ccccc2C(=O)OC)c(=O)n1C`: the molecule was called inactive in [1], in test [3], in test [4], in [5], in test [6] and in [14].

Regarding `CC[C@H](C)[C@H]1O[C@]2(C=C[C@@H]1C)C[C@@H]1C[C@@H](C/C=C(\C)[C@@H](O[C@H]3C[C@H](OC)[C@@H](O[C@H]4C[C@H](OC)[C@@H](NC)[C@H](C)O4)[C@H](C)O3)[C@@H](C)/C=C/C=C3\CO[C@@H]4[C@H](O)C(C)=C[C@@H](C(=O)O1)[C@]34O)O2`, the AC50 in test [1] was 0.247 µM (active); in test [17], 5 µM (active). Moreover, the call in test [2], in test [3], in [4], in test [5], in [6] and in test [7] was inactive. Besides, the call in test [9], in test [11], in [19], in test [15], in test [12] and in [20] was inactive. The result in [18] was inactive.

For the molecule `Nc1nc(N)nc(NC2CC2)n1`, the molecule was classed as inactive in test [1], in test [2], in test [3], in test [4], in test [5] and in test [9]. Besides, the result in test [14], in test [10], in [11] and in test [12] was inactive.
